Source: PubChem BioAssay AID504850 (National Center for Advancing Translational Sciences (NCATS), 2011)
In all, about 2,300 compounds went through this assay and about 1,200 (52%) were called active. Another 34% or so got no clear call; they are omitted. So high a share suggests a set chosen from earlier hits. Some of the results follow. Values without a mark were called inactive. Calls come from the whole dose curve; as a rule, active = well fitted inhibition curve with a large enough effect; inconclusive = small, poorly fitted or top-dose-only effect, or effect the other way; inactive = no such curve, though single readings can be large or run the other way.

Experiment: Confirmation screen for delayed death inhibitors of the malarial parasite plastid, 48 hour incubation; note: nearly all actives have a fitted effect of over 65% in size
Conditions: P. falciparum-infected erythrocytes, luciferase growth; series mostly up to 28.7 µM; activity change, negative = inhibition: at the top concentration
From the text: The goal of this screen is to discover new antimalarial compounds that act by inhibiting the development of the apicoplast in the malarial parasite Plasmodium falciparum. The biochemical processes that make this organelle essential for erythrocytic stage parasites are not well understood. However, antibiotics, such as azithromycin and tetracycline, which target the apicoplast translational machinery, have a potent antimalarial effect. […] We have developed a cell-based assay that measures parasite growth based on the expression of an integrated copy of a firefly luciferase reporter. To detect small molecules that cause this "delayed death phenotype, erythrocytes infected with the luciferase-expressing parasites were incubated with compounds for either one or two generations, corresponding to 48 and 96 hours, respectively. Compounds that inhibit parasite growth in the second generation, but not the first, should be enriched in antimalarials that target the apicoplast. Growth inhibition is detected by a decrease in luciferase activity. MLPCN Grant: R21 NS059500 Assay Provider: David Fidock and Eric Ekland, Columbia University Keywords: NIH Roadmap, MLPCN, MLI, MLSMR, qHTS, NCGC, qHTS, malaria, luciferase, viability
Four microliters of culture medium (RPMI 1640 with 0.5% w/v Albumax (GIBCO), 24 mM sodium bicarbonate and 10 ug/mL gentamycin) were dispensed by a Multi-drop Combi into white solid 1536-well plates (Grenier) and 23 nL compound was added by a pin tool. Four microliters of infected erythrocytes (2% hematocrit, 0.1% parasitemia final concentration) in culture medium were dispensed and the plates incubated for 48 hours at 37 C in 5% CO2. Two microliters of luciferase detection reagent was added and luminescence was detected by a ViewLux (PerkinElmer) reader.
% is set by controls: 0 for no effect and ±100 for the full control effect; potency is the fitted concentration of half-maximal effect.

Compound | Potency | activity change, negative = inhibition
COc1ccc(OCCOc2ccc(S(=O)(=O)N3CCCC3)cc2C(N)=O)cc1 | 11.2 µM (active) | –
CCCSc1ccc(-c2nn(-c3ccccc3)cc2/C=C(/C#N)C(=O)NCCCOC)cc1 | 5.62 µM (active) | –
Cc1cc(=O)nc2c3ccccc3n(CC(=O)NCCC3=CCCCC3)n12 | 12.6 µM (active) | –
O=S(=O)(c1ccc(Cl)c(NC(=S)N/N=C/c2ccc(O)cc2)c1)N1CCOCC1 | 11.2 µM (active) | –
CCn1cc(C(=O)O)c(=O)c2cc(F)c(N/N=C/c3ccccc3)cc21 | 12.6 µM (active) | –
O=C(NNC(=O)c1ccc(Br)s1)c1ccc(F)c(S(=O)(=O)N2CCOCC2)c1 | – | -20.8%
Cc1ccc(-n2c(-c3ccc(Cl)cc3)c[n+]3c2CCC3)cc1 | 0.355 µM (active) | –
Cc1cc(C)n(-c2ccc(C(=O)Nc3ccc(S(=O)(=O)NCc4ccco4)cc3)cc2)n1 | 10 µM (active) | –
O=C(NC1C=CS(=O)(=O)C1)c1sc2ccccc2c1Cl (stereo unspecified) | 6.31 µM (active) | –
Cn1nc(CC(=O)Nc2ncc(Br)s2)c2ccccc2c1=O | 11.2 µM (active) | –
Cc1c(OC(C)C(=O)N2C[C@H]3C[C@@H](C2)c2cccc(=O)n2C3)ccc2c3c(c(=O)oc12)CCC3 (stereo partly specified) | 12.6 µM (active) | –
CC1(C)CCSC(/C=C/c2ccccc2)=N1 | 7.94 µM (active) | –
CCOC(=O)C1CCN(c2c(NCc3ccc(C(=O)NCCC(C)C)cc3)c(=O)c2=O)CC1 | 2.24 µM (active) | –
CCCN(CCC)CCNC(=O)C1c2ccccc2C(=O)N2CCc3ccccc3C12 (stereo unspecified) | – | -12.8%
COc1ccccc1C(=O)Nc1ccc2nc3n(c(=O)c2c1)CCCC3 | 11.2 µM (active) | –
Cc1c(CN2CCC(CO)(CCOc3ccccc3)CC2)[nH]c2ccc(Cl)cc12 | 7.08 µM (active) | –
COc1ccccc1-c1coc2cc(OC(=O)N3CCOCC3)ccc2c1=O | – | 7.66%
COc1ccc(NC(=O)c2cccc(NC(=O)c3ccccc3)c2)c(OC)c1 | 11.2 µM (active) | –
O=C1c2cccc3cc([N+](=O)[O-])cc(c23)C(=O)N1CCN1CCCC1 | 10 µM (active) | –

Compound | Potency | activity change, negative = inhibition
Cc1cccc(NC(=O)COC(=O)c2cccc3c2C(=O)c2ccccc2C3=O)c1C | 15.8 µM (active) | –
Cc1ccc2c(CN(C)Cc3cccc(Cl)c3)cc(=O)oc2c1C | – | -20.7%
O=c1[nH]c(C2CCN(S(=O)(=O)c3cccc([N+](=O)[O-])c3)CC2)nc2c1nnn2Cc1ccccc1 | 10 µM (active) | –
CCc1ccc(C2c3[nH]c4ccccc4c3CCN2C(=O)c2cc(C)nn2C)cc1 (stereo unspecified) | 5.01 µM (active) | –
CC(C)C(=O)NCCSc1c[nH]c2ccccc12 | – | -11.4%
CC(=O)c1c(C)cc(C)c(CSc2nc(C)cc(=O)[nH]2)c1C | – | -19.7%
Cc1[nH]c(C)c(S(=O)(=O)N2CCN(c3cccc(C(F)(F)F)c3)CC2)c1C(=O)N1CCCCC1 | – | -17.5%
CCN(CC)C(=O)N1c2ccccc2C=Cc2ccccc21 | 15.8 µM (active) | –
O=C(NCc1ccc2c(c1)OCO2)c1nc(S(=O)(=O)Cc2ccccc2)ncc1Cl | – | -8.24%
Cc1c(NC(=S)NC(=O)C(C)(C)C)c(=O)n(-c2ccccc2)n1C | – | 4.84%
Cc1cc(C(C)(C)C)cc(C)c1CCNC(=O)c1ccc[n+]([O-])c1 | 14.1 µM (active) | –
COc1ccc(-n2c(C)cc(C(=O)Cn3c(NCCO)nc4ccccc43)c2C)cc1 | 12.6 µM (active) | –
C=CCNC(=O)c1oc2ccc(S(=O)(=O)N3CCCCC3)cc2c1C | 14.1 µM (active) | –
COC(=O)C1=C(C)Nc2ncnn2C1c1ccccn1 (stereo unspecified) | – | -2.2%
O=C(Nc1ccccc1C(=O)Nc1ccccc1C(=O)O)c1ccccc1 | – | -29.2%
CC(C)C[C@H](NC(=O)c1[nH]cnc1C(=O)Nc1ccc(CNC(=O)OC(C)(C)C)cc1)C(=O)OC(C)(C)C | 6.31 µM (active) | –
COC(=O)CC1C(=O)NCCN1C(=S)Nc1ccc(F)cc1 (stereo unspecified) | 14.1 µM (active) | –
COc1ccc(N(C)S(=O)(=O)c2cccc(C(=O)NCc3ccc(C)cc3)c2)cc1 | 12.6 µM (active) | –
CCC(=O)c1ccc(N2CCN(C(=O)c3cc([N+](=O)[O-])ccc3N3CCN(C)CC3)CC2)c(F)c1 | 10 µM (active) | –

Compound | Potency | activity change, negative = inhibition
O=c1[nH]c(=O)n(Cc2ccco2)c2c1C(C(F)(F)F)(C(F)(F)F)N=C(CCc1ccccc1)N2 | 11.2 µM (active) | –
CCOc1ccc(Cl)cc1C1=CC(=O)C[C@H](c2ccc(OC)cc2)C1 | 14.1 µM (active) | –
CC(SC#N)C(=O)C12CC3CC(CC(C3)C1)C2 (stereo unspecified) | 8.91 µM (active) | –
c1ccc2c(c1)Nc1cc3ccccc3cc1S2 | 5.01 µM (active) | –
O=C1CN(C(=O)c2ccc(Cl)c(S(=O)(=O)N3CCc4ccccc43)c2)c2ccccc2N1 | 12.6 µM (active) | –
Cc1ccc(Cl)cc1N1CCN(c2cccc[n+]2C)CC1 | 3.16 µM (active) | –
O=C(COc1ccc(Br)cc1)Nc1cc(S(=O)(=O)N2CCCCC2)ccc1N1CCCCC1 | 5.62 µM (active) | –
O=C(Nc1ccc2c(c1)CCCN2C(=O)c1ccco1)c1cc([N+](=O)[O-])ccc1Cl | 12.6 µM (active) | –
CSCCn1c(C(C)(C)C)cc(C(=O)O)c1C | – | 18.3%
Cc1ccc2[nH]c3c(c2c1)CCCC3NC(=O)CCl (stereo unspecified) | 4.47 µM (active) | –
O=C(NC1CCS(=O)(=O)C1)/C(=C\c1ccc(F)cc1)NC(=O)c1ccccc1 (stereo unspecified) | 15.8 µM (active) | –
COC(=O)c1c(-c2ccccc2)csc1NC(=O)c1c(-c2ccccc2)noc1C | 14.1 µM (active) | –
Cc1ccc(NC(=O)c2nnn(CC(=O)Nc3ccc4c(c3)OCO4)c2N)cc1C | – | -13.9%
COC(=O)CSc1nc2c(c(-c3ccco3)c1C#N)CCCC2 | 12.6 µM (active) | –
O=Nc1c(-c2c(O)[nH]c3cc(Br)ccc23)[nH]c2ccccc12 | 7.08 µM (active) | –
Cn1cc([N+](=O)[O-])c(C(=O)Nc2cnn(Cc3ccc(F)cc3)c2)n1 | – | 6.44%
COc1ccc(C(=O)NC(=S)N(C)C2CCCCC2)cc1 | – | -90.4%
COc1ccc(CN2CCN(C(=O)CCC(=O)Nc3nnc(C4CCCCC4)s3)CC2)cc1F | 12.6 µM (active) | –
